Assay [1] can be described thus: NCI Yeast Anticancer Drug Screen. Data for the rad50 strain (AID 155).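 Also: 0% = growth of vehicle-only cultures of the same strain.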 Conditions: S. cerevisiae rad50 strain growth inhibition; at 50.0 µM; stronger effect = higher value. An outline of the steps:
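Inhibition values express reduced yeast growth in compound-treated cultures relative to vehicle-treated controls.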

A short description of assay [2]: NCI Yeast Anticancer Drug Screen. Data for the mec2-1 strain (AID 157). As to conditions: S. cerevisiae mec2-1 strain, at 50.0 µM, stronger effect = higher value. Put shortly:
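Growth inhibition is read against vehicle-treated controls after compound exposure of the mec2-1 yeast strain, which is defective in DNA damage repair or cell cycle control.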

Assay [3] is described as follows: NCI Yeast Anticancer Drug Screen. Data for the sgs1 mgt1 strain (AID 161).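 Also: 0% = growth of cultures given vehicle only.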 Conditions: S. cerevisiae sgs1 mgt1 strain, at 50.0 µM, stronger effect = higher value. Put shortly:
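Compounds are added to genetically altered yeast, and growth is compared with cultures given vehicle alone to give percent inhibition.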

Assay [4] is described as follows: NCI Yeast Anticancer Drug Screen. Data for the cln2 rad14 strain (AID 165).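 Also: 0% = growth equal to vehicle treated cultures.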 As to conditions: S. cerevisiae cln2 rad14 strain, at 50.0 µM, stronger effect = higher value. Put shortly: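 Growth inhibition, relative to vehicle-treated controls, is the read-out. The test organism is a yeast strain with defined genetic alterations, cln2 rad14.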
Assay [5] in a line: NCI Yeast Anticancer Drug Screen. Data for the bub3 strain (AID 167). Conditions: S. cerevisiae bub3 mutant strain, at 50.0 µM, stronger effect = higher value. An outline of the steps: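 Steps: expose the mutant yeast strain to compound; grow alongside vehicle-treated cultures; measure growth; express inhibition against the vehicle cultures.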
A short description of assay [6]: NCI Yeast Anticancer Drug Screen. Data for the mlh1 rad18 strain (AID 175). As to conditions: S. cerevisiae mlh1 rad18 strain growth inhibition; at 50.0 µM; stronger effect = higher value. An outline of the steps:
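Cells of a genetically altered yeast strain, deficient in DNA damage repair, were treated with compound. Their growth was then compared with that of vehicle-treated cultures to give inhibition.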

This is part of a sample that, as a whole, favours compounds with a hit. Of some 79,000 tested, about 15% had one in any assay. Values without a mark were called inactive. Activity calls are given as the source filed them. Rule as the data show it: active = growth inhibition above about 70%; inactive = the rest.

`O=C1C2=C(c3ccccc31)C(c1ccc([N+](=O)[O-])cc1)NC(=S)N2` (stereo not given): the growth inhibition in assay [1] was 5.6%; in assay [2] it was 8.7%; in assay [3], 1.8%; in assay [4], 9.8%; in assay [5] it was -3.6%; in assay [6] it was 32.5%.
Take `Cc1ccccc1[B-]12OCC[N+]1(CNC(=O)c1ccccc1O)CCO2` (stereo not given): the growth inhibition was 26% in assay [1]; -2.1% in assay [2]; 3.5% in assay [3]; 16.6% in assay [4]; 1.35% in assay [5]; 8.5% in assay [6].
Regarding `C=CC[n+]1cccc(Oc2ccc([N+](=O)[O-])cc2[N+](=O)[O-])c1`, the growth inhibition is 73.7% (active) in assay [1]; 12.4% in assay [2]; 63.5% in assay [3]; 31.3% in assay [4]; 18.1% in assay [5]; 54.7% in assay [6].
With `O=C(OCc1ccco1)c1ccc([N+](=O)[O-])cc1`, the growth inhibition in assay [1] is -5.15%; in assay [2], -7.3%; in assay [3], -3.75%; in assay [4] it was -32.6%; in assay [5] it was -13.5%; in assay [6] it was -12.8%.
On to `Cc1nn2c(=O)n(-c3cccc(-n4nnc5c(-c6ccccc6)c(C)nn5c4=O)c3C)nnc2c1-c1ccccc1`, for which the growth inhibition in assay [1] is 33.9%; in assay [2], 40.4%; in assay [3] it was 30.2%; in assay [4], 46.1%; in assay [5], 43.2%; in assay [6], 43.9%.
For `NC(=NCC(O)c1ccccc1)Nc1ccccc1` (stereo not given), the growth inhibition in assay [1] was 0.75%; in assay [2] it was -8.6%; in assay [3] it was 15.1%; in assay [4], 6.1%; in assay [5], 18.1%; in assay [6], 10.6%.
For `CC1(C)OC(=O)C(=CN(C2CCCCC2)C2CCCCC2)C(=O)O1`, the growth inhibition in assay [1] is -6.45%; in assay [2], -6.6%; in assay [3] it was 7%; in assay [4], -21.2%; in assay [5], -33.6%; in assay [6], -13.3%.
On to `Nc1nc(=O)n(C2OC(CO)C(O)C2O)cc1F` (stereo not given), for which the growth inhibition in assay [1] was 10.8%; in assay [2], -10.2%; in assay [3], 4.4%; in assay [4], -3.1%; in assay [5], 11.5%; in assay [6], 7.6%.
With `O=C(Cc1ccccc1)NN1C(=O)C(Cl)C1c1ccccc1` (stereo not given), the growth inhibition in assay [1] is -10.3%; in assay [2] it was 15.2%; in assay [3] it was -12.5%; in assay [4] it was 4.8%; in assay [5] it was -5%; in assay [6], -2.3%.
Turning to `CCCCCCCNC(=O)C(Cl)Cl`, the growth inhibition in assay [1] was 7.85%; in assay [2], -16.8%; in assay [3], -6.65%; in assay [4], -2.55%; in assay [5], 39.8%; in assay [6] it was 7.4%.
In the case of `c1ccc(Nc2nnc(-c3nsc4ccccc34)o2)cc1`, the growth inhibition in assay [1] was -34.5%; in assay [2] it was -40.9%; in assay [3], -42.8%; in assay [4] it was -1.4%; in assay [5] it was -31.9%; in assay [6] it was -35.9%.
Regarding `c1ccc(SCCC(Sc2ccccc2)Sc2ccccc2)cc1`, the growth inhibition was -3.45% in assay [1]; 5% in assay [2]; -3.75% in assay [3]; -13.8% in assay [4]; -1.6% in assay [5]; 3.65% in assay [6].
With `O=S1(=O)CCC(N(N=C2CCCCC2)c2ccccc2)C1` (stereo not given), the growth inhibition was 96.5% (active) in assay [1]; 98.3% (active) in assay [2]; 98.5% (active) in assay [3]; 96.8% (active) in assay [4]; 98.4% (active) in assay [5]; 98% (active) in assay [6].
For the compound `O=[N+]([O-])c1c(O)c(O)c2ccccc2c1Nc1ccccc1`, the growth inhibition in assay [1] was -29.9%; in assay [2], -5.8%; in assay [3], -0.3%; in assay [4] it was -62.4%; in assay [5], 11.7%; in assay [6] it was -1.65%.
With `COc1cc(C(C)c2cc3c(cc2OCCNC(=O)COc2cc4c(cc2C(C)c2cc(OC)c(OC)c(OC)c2)OCO4)OCO3)cc(OC)c1OC` (stereo not given), the growth inhibition in assay [1] is -31.9%; in assay [2] it was -28.6%; in assay [3] it was -25.6%; in assay [4], 4.8%; in assay [5], -19.6%; in assay [6], -24.9%.
For `N#C/C(=C\c1ccc(C#N)cc1)C(=O)O`, the growth inhibition was -16.6% in assay [1]; -3.1% in assay [2]; -30% in assay [3]; 2.75% in assay [4]; -14.4% in assay [5]; 9.55% in assay [6].
For `CCOP(=O)(Cc1ccc(CP(=O)(OCC)OCC)n1C)OCC`, the growth inhibition was -6.15% in assay [1]; -7.5% in assay [2]; -13.7% in assay [3]; 17.4% in assay [4]; -4.7% in assay [5]; 15.1% in assay [6].
As to `CC1(c2ccccc2)CCC(=O)NC1` (stereo not given), the growth inhibition is -0.15% in assay [1]; -37.5% in assay [2]; -2.1% in assay [3]; 8.45% in assay [4]; -7.25% in assay [5]; 11.6% in assay [6].
Regarding `CN(C)C(=O)c1ccc[n+](CC(=O)NCc2ccccc2)c1`, the growth inhibition in assay [1] is 5.45%; in assay [2], -7.35%; in assay [3], -3.4%; in assay [4], 18.8%; in assay [5], 2.25%; in assay [6], 13.5%.
As to `Cc1ccc(N=c2oc3c(ccc4ccccc43)nc2Nc2ccc(C)cc2)cc1`, the growth inhibition in assay [1] is -33.5%; in assay [2], -32.5%; in assay [3], -46.2%; in assay [4] it was -35.5%; in assay [5], -32.8%; in assay [6] it was -19%.

The record behind these values is PubChem BioAssay (NCI).
